# Data as given in article PMC7862700, “An all-to-all approach to the identification of sequence-specific readers for epigenetic DNA modifications on cytosine”.
# Key:
# Assay in all cases: DAPPL (digital affinity profiling via proximity ligation, sequencing); 10 mM Tris-HCl pH 7.5, 50 mM NaCl, 1 mM DTT, 4% glycerol, room temperature, 30 min; GST-TFs on glutathione beads, 16-mer random dsDNA library, 0.1% formaldehyde crosslink after washing; high values mean tight binding
# [1] = biological target: T1, FLI1 (Homo sapiens, UniProt Q01543 1-452); conditions: protein: recombinant; tags: N-terminal GST; dsDNA, one strand shown
# T1 sequence: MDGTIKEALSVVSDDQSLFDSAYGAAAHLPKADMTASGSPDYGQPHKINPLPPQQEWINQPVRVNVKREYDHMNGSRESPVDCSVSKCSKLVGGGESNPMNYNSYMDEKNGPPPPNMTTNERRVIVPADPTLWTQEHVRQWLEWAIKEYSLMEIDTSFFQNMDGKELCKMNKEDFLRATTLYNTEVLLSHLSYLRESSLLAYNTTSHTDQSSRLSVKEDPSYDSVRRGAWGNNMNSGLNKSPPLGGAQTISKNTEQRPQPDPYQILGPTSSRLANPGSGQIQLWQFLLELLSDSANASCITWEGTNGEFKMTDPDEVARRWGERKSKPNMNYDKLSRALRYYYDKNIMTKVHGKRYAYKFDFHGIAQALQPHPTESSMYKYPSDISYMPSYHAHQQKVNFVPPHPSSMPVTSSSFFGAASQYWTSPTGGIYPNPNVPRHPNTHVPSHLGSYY
# In short: (§1)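 Human transcription factors fused to GST were expressed in yeast, captured on glutathione beads, given DNA barcodes and pooled with a GST-only negative control. Pools were incubated with 200 nmole of a 16-mer random double-stranded DNA library in Tris/NaCl/DTT/glycerol buffer at room temperature for 30 min. They were then washed, crosslinked with 0.1% formaldehyde, proximity-ligated (BsaI/T4 ligase, 1 h, 37 °C), PCR-amplified and sequenced on an Illumina NextSeq500. Binding signal is each 6-mer's read frequency for a factor divided by its frequency for the GST control.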
# [2] = biological target: T2, ELK1 (Homo sapiens, UniProt P19419 1-428); conditions: protein: recombinant; tags: N-terminal GST; dsDNA, one strand shown
# T2 sequence: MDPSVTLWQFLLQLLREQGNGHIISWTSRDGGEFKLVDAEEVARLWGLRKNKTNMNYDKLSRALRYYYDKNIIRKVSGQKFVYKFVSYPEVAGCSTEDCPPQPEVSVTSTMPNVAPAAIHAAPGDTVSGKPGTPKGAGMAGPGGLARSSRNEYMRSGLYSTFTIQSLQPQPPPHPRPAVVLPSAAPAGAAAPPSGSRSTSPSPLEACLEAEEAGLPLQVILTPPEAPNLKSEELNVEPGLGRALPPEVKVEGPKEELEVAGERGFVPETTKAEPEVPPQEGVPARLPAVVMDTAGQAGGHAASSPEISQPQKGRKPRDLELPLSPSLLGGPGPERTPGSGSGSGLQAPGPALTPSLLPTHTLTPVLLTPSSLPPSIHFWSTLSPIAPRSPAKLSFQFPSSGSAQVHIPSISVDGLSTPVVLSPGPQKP
# In short: as §1
# [3] = biological target: T3, GABPA (Homo sapiens, UniProt Q06546 1-454); conditions: protein: recombinant; tags: N-terminal GST; dsDNA, one strand shown
# T3 sequence: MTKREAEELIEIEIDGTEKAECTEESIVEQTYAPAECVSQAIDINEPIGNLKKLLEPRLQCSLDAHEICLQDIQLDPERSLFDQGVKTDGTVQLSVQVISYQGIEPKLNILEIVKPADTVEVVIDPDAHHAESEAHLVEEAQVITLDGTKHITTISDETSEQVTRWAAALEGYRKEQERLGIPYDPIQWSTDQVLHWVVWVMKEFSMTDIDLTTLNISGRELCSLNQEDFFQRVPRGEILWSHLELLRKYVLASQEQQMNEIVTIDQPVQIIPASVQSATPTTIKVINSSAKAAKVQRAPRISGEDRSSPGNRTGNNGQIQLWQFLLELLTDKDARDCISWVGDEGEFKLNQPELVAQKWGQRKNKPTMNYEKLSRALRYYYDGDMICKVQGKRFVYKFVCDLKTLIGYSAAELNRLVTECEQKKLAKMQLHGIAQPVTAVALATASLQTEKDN
# In short: as §1
# [4] = biological target: T4, ERG (Homo sapiens, UniProt P11308 1-479); conditions: protein: recombinant; tags: N-terminal GST; dsDNA, one strand shown
# T4 sequence: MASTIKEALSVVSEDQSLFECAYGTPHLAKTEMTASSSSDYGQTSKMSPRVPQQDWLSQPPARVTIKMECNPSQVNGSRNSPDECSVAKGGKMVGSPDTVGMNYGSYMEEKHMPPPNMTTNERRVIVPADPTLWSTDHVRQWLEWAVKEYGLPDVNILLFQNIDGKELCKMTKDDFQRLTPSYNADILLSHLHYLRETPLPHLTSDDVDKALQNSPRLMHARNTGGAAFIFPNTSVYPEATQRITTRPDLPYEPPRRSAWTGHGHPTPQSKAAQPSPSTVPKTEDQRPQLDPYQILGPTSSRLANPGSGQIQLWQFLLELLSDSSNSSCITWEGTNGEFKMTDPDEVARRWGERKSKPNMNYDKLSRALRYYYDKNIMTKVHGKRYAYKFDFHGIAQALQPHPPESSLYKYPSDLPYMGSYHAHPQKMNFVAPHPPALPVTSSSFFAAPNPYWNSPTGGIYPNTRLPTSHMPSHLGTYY
# In short: as §1
# [5] = biological target: ELF1 (Homo sapiens, UniProt P32519 1-619); conditions: protein: recombinant; tags: N-terminal GST; dsDNA, one strand shown
# In short: as §1
# [6] = biological target: T5, EHF (Homo sapiens, UniProt Q9NZC4 1-300); conditions: protein: recombinant; tags: N-terminal GST; dsDNA, one strand shown
# T5 sequence: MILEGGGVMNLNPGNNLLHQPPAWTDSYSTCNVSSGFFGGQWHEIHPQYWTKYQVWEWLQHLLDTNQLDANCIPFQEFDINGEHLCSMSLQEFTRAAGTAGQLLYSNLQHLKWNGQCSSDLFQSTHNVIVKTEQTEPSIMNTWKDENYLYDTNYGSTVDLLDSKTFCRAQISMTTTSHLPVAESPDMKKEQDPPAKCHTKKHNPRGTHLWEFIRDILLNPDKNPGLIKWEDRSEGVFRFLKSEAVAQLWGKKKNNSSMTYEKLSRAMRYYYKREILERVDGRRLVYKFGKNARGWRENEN
# In short: as §1
# [7] = biological target: SPI1 (Homo sapiens, UniProt P17947 1-270); conditions: protein: recombinant; tags: N-terminal GST; dsDNA, one strand shown
# In short: as §1
# [8] = biological target: SPIB (Homo sapiens, UniProt Q01892 1-262); conditions: protein: recombinant; tags: N-terminal GST; dsDNA, one strand shown
# In short: as §1
# [9] = biological target: T6, ELK3 (Homo sapiens, UniProt P41970 1-407); conditions: protein: recombinant; tags: N-terminal GST; dsDNA, one strand shown
# T6 sequence: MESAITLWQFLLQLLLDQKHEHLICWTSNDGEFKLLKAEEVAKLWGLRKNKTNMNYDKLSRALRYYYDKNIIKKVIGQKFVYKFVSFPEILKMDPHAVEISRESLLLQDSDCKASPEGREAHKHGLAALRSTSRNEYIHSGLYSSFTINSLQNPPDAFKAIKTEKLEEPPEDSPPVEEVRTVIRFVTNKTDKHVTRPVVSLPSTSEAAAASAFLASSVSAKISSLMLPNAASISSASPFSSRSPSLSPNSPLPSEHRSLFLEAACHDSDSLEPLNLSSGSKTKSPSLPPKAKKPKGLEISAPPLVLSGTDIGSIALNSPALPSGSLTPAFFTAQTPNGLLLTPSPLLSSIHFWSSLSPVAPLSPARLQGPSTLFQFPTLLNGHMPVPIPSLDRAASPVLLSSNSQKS
# In short: as §1
# [10] = biological target: T7, FEV (Homo sapiens, UniProt Q99581 1-238); conditions: protein: recombinant; tags: N-terminal GST; dsDNA, one strand shown
# T7 sequence: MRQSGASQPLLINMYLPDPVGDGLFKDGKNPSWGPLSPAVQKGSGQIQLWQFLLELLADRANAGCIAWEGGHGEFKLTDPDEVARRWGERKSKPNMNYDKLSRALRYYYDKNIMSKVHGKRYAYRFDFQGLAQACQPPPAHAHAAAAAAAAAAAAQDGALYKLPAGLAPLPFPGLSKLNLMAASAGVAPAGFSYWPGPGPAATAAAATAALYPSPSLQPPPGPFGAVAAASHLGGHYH
# In short: as §1
# [11] = biological target: ETV5 (Homo sapiens, UniProt P41161 1-510); conditions: protein: recombinant; tags: N-terminal GST; dsDNA, one strand shown
# In short: as §1
# [12] = biological target: HSF1 (Homo sapiens, UniProt Q00613 1-529); conditions: protein: recombinant; tags: N-terminal GST; chain copies: 3; dsDNA, one strand shown
# In short: as §1
# [13] = biological target: T8, SPIC (Homo sapiens, UniProt Q8N5J4 1-248); conditions: protein: recombinant; tags: N-terminal GST; dsDNA, one strand shown
# T8 sequence: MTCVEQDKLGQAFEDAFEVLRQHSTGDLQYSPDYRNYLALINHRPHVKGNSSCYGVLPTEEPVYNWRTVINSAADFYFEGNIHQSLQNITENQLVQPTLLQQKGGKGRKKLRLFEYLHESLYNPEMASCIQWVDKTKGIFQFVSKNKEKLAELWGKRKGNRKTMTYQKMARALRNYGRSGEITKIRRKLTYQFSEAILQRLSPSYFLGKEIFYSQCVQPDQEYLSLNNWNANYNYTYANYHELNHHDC
# In short: as §1
# [14] = biological target: ELF4 (Homo sapiens, UniProt Q99607 1-663); conditions: protein: recombinant; tags: N-terminal GST; dsDNA, one strand shown
# In short: as §1
# [15] = biological target: T9, ELK4 (Homo sapiens, UniProt P28324-2 1-405); conditions: protein: recombinant; tags: N-terminal GST; dsDNA, one strand shown
# T9 sequence: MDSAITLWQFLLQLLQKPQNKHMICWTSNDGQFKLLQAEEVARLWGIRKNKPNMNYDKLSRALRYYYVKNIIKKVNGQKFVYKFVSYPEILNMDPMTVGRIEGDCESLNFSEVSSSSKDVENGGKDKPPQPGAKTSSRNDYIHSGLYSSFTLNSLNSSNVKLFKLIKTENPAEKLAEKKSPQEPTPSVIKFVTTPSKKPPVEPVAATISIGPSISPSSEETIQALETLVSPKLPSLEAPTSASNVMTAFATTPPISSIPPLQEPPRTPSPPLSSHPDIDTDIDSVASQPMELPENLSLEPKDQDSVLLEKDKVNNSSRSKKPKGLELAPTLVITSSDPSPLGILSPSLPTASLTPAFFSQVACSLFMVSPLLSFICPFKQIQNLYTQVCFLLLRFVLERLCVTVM
# In short: as §1
# [16] = biological target: T10, ETV2 (Homo sapiens, UniProt O00321 1-342); conditions: protein: recombinant; tags: N-terminal GST; dsDNA, one strand shown
# T10 sequence: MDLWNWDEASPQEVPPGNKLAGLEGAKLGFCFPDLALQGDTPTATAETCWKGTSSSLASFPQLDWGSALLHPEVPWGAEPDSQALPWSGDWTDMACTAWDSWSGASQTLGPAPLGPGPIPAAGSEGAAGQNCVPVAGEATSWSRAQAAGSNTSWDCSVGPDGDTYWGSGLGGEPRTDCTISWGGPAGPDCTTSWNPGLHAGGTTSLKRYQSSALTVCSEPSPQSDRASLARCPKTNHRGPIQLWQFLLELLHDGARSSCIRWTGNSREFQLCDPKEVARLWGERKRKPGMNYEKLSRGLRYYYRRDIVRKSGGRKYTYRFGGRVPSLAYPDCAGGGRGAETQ
# In short: as §1
# [17] = biological target: T11, ELF3 (Homo sapiens, UniProt P78545 1-371); conditions: protein: recombinant; tags: N-terminal GST; dsDNA, one strand shown
# T11 sequence: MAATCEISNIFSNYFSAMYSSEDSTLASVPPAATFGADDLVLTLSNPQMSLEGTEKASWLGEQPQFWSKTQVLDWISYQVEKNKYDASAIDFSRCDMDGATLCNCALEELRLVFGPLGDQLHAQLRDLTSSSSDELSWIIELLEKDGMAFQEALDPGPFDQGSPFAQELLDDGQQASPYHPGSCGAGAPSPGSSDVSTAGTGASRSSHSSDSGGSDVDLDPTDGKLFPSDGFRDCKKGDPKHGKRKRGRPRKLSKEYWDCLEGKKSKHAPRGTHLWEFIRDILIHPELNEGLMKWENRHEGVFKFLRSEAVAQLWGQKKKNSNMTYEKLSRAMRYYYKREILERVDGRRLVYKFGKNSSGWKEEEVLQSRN
# In short: as §1
# [18] = biological target: CRX (Homo sapiens, UniProt O43186 1-299); conditions: protein: recombinant; tags: N-terminal GST; dsDNA, one strand shown
# In short: as §1
# [19] = biological target: ETV1 (Homo sapiens, UniProt P50549 1-477); conditions: protein: recombinant; tags: N-terminal GST; dsDNA, one strand shown
# In short: as §1
# SPIB, sequence (Q01892 whole entry): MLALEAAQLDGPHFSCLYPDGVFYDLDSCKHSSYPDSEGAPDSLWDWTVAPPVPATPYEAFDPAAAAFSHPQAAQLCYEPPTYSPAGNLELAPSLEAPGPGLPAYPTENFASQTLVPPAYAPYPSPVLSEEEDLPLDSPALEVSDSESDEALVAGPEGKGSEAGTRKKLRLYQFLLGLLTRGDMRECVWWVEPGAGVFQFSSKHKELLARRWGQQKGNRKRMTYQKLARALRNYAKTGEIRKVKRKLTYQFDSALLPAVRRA
# CRX, sequence (O43186 whole entry): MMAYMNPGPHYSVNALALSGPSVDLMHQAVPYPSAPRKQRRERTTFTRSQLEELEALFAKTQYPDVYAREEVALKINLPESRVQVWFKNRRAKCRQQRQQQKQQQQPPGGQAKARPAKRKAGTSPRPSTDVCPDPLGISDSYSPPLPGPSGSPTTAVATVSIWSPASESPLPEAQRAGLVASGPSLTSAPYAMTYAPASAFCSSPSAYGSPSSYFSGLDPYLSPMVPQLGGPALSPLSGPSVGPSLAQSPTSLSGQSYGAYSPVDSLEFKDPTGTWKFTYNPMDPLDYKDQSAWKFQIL
# ETV5, sequence (P41161 whole entry): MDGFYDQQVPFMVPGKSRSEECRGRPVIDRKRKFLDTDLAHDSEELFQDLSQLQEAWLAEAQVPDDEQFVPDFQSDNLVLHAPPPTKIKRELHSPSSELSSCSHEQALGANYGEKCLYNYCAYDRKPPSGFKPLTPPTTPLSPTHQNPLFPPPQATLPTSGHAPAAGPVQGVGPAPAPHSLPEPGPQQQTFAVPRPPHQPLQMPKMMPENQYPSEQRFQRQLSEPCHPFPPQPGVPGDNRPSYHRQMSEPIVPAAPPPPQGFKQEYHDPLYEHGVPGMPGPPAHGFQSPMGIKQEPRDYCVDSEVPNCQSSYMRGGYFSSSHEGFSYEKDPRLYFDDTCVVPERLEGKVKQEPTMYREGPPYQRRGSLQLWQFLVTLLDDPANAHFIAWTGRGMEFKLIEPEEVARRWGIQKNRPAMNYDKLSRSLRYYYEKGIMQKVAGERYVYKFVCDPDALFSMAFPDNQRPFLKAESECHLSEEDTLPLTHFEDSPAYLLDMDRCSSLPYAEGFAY
# HSF1, sequence (Q00613 whole entry): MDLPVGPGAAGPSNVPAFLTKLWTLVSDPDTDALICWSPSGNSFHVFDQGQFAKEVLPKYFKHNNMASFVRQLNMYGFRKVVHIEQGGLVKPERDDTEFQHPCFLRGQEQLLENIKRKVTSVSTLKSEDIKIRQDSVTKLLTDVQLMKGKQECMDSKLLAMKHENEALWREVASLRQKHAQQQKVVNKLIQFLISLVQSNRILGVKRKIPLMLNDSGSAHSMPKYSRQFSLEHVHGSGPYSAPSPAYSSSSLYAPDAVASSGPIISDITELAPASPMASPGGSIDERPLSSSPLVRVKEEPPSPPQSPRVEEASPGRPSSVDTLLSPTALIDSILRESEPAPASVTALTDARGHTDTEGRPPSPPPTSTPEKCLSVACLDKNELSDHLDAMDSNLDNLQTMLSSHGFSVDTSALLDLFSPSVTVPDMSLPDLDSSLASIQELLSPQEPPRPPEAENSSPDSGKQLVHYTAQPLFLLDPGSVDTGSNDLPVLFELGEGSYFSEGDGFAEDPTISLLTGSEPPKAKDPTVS
# ETV1, sequence (P50549 whole entry): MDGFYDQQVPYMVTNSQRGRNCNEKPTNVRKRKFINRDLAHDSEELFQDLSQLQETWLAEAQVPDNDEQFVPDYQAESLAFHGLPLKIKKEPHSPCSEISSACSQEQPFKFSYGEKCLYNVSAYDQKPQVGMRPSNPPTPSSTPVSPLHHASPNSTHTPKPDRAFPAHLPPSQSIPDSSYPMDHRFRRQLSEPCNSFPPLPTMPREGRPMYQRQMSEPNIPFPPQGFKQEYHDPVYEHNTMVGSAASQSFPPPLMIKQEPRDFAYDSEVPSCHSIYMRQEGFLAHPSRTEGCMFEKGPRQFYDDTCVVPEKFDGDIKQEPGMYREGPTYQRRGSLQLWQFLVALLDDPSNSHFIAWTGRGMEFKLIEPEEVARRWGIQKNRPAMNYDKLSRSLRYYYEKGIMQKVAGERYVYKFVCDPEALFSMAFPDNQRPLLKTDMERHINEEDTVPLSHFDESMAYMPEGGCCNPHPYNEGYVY
# ELF1, sequence (P32519 whole entry): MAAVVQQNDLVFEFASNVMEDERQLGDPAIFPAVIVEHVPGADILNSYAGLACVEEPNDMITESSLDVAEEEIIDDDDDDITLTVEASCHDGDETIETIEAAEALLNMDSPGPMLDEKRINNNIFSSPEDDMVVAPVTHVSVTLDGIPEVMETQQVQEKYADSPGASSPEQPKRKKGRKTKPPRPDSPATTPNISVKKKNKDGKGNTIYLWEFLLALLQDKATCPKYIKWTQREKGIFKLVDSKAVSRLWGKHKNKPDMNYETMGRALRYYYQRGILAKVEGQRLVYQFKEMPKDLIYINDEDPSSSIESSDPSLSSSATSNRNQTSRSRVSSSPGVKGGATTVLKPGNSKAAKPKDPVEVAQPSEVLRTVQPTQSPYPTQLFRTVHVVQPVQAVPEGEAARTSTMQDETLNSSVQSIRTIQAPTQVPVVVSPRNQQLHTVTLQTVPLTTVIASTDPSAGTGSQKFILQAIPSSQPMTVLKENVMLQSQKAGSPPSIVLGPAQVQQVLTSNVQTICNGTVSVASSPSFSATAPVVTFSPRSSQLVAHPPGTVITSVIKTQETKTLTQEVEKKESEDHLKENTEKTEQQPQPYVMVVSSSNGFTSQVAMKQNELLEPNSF
# ELF4, sequence (Q99607 whole entry): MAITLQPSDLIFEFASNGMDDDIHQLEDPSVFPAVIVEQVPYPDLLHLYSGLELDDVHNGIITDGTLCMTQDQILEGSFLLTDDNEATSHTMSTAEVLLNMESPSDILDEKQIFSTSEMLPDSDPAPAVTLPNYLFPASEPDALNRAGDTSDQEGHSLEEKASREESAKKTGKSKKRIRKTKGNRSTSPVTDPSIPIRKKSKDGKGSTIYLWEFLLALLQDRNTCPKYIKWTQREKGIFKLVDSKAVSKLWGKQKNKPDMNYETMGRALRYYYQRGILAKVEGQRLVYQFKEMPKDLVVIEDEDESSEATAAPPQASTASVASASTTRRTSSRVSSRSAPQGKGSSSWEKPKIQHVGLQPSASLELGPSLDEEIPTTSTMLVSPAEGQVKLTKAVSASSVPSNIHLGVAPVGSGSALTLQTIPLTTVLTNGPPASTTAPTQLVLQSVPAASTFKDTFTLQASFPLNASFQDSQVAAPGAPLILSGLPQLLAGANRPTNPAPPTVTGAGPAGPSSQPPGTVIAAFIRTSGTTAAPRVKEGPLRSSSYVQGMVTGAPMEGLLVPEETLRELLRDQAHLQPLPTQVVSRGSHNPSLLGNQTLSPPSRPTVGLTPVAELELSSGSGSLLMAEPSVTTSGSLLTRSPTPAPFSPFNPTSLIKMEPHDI
sequence,measurement,setting,value
TAGCTT,binding signal,[1],"1.18 fold enrichment (6-mer frequency, TF over GST control)"
same,binding signal,[2],"1.26 fold enrichment (6-mer frequency, TF over GST control)"
same,binding signal,[3],"1.31 fold enrichment (6-mer frequency, TF over GST control)"
same,binding signal,[4],"1.17 fold enrichment (6-mer frequency, TF over GST control)"
same,binding signal,[5],"1.21 fold enrichment (6-mer frequency, TF over GST control)"
same,binding signal,[6],"1.21 fold enrichment (6-mer frequency, TF over GST control)"
same,binding signal,[7],"1.25 fold enrichment (6-mer frequency, TF over GST control)"
same,binding signal,[8],"1.29 fold enrichment (6-mer frequency, TF over GST control)"
same,binding signal,[9],"1.31 fold enrichment (6-mer frequency, TF over GST control)"
same,binding signal,[10],"1.2 fold enrichment (6-mer frequency, TF over GST control)"
same,binding signal,[11],"1.31 fold enrichment (6-mer frequency, TF over GST control)"
same,binding signal,[12],"1.4 fold enrichment (6-mer frequency, TF over GST control)"
same,binding signal,[13],"1.28 fold enrichment (6-mer frequency, TF over GST control)"
same,binding signal,[14],"1.1 fold enrichment (6-mer frequency, TF over GST control)"
same,binding signal,[15],"1.21 fold enrichment (6-mer frequency, TF over GST control)"
same,binding signal,[16],"1.15 fold enrichment (6-mer frequency, TF over GST control)"
same,binding signal,[17],"1.33 fold enrichment (6-mer frequency, TF over GST control)"
same,binding signal,[18],"1.83 fold enrichment (6-mer frequency, TF over GST control)"
same,binding signal,[19],"1.2 fold enrichment (6-mer frequency, TF over GST control)"
